# Screening results (PubChem BioAssay)
# Compounds with a hit are over-represented: about 1.1% of the library has one in this group of screens.
# HTR5A inv ctr: inverse agonist of human HTR5A in OPRM1-OPRD1 counter-screen; inhibition, % at 9.3 µM; AID 504634; 340,000 tested, 0.083% active; HTR5A cell line, luminescence, inverse agonism; in the data active = inhibition mostly above about 23%, no sharp cut-off; inactive = mostly below about 18%;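 also: 0% = cells with DMSO and 100% = no-cell wells with DMSO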
# HTR5A ag: counter-screen for OPRM1-OPRD1 agonists: human HTR5A agonism; HTR5A agonist assay, luminescence, cell-based; 340,000 tested, 0.61% active; activation, % at 9.3 µM; in the data active = activation mostly above about 9.5%, no sharp cut-off; inactive = mostly below about 7.6%;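 also: 0% = cells with vehicle only and 100% = reference agonist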
# MOR-DOR inv ag: inverse agonists of human mu-delta opioid receptor heterodimerization; P35372+P41143; inhibition, % at 9.3 µM; 340,000 tested, 0.21% active; cell-based MOR-DOR heterodimer luminescence, inverse agonism; in the data active = inhibition above about 22%, passing the limit was not always enough;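 also: 0% = cells with DMSO and 100% = wells without cells with DMSO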
# Target sequence (P35372 whole entry, looked up): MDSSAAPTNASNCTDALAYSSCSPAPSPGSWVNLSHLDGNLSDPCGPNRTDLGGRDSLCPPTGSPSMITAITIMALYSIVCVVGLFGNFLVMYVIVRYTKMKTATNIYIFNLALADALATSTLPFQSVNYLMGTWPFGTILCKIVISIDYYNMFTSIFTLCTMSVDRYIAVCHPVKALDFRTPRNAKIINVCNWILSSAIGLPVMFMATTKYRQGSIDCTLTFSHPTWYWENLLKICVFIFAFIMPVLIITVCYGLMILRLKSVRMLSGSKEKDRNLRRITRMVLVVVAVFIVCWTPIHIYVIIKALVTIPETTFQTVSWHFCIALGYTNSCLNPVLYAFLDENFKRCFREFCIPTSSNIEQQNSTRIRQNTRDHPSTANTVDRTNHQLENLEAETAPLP
# Target sequence (P41143 whole entry, looked up): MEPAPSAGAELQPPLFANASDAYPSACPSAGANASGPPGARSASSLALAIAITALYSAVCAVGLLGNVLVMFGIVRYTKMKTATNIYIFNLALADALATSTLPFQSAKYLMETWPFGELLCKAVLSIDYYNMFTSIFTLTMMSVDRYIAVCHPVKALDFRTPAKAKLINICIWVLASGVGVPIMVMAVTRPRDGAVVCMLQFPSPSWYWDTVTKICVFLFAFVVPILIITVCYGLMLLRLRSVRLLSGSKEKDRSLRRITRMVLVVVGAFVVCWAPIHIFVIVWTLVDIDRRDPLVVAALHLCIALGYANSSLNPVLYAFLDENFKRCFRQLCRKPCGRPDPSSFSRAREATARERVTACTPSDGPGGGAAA
# OPRM1-OPRD1 ag: OPRM1-OPRD1 heterodimerization agonism. AID 504326. 340,000 tested, 0.3% active. cells, luminescence. P35372+P41143. activation, % at 9.3 µM;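 also: 0% = vehicle-treated cells and 100% = reference agonist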
# MOR-DOR ag conf: OPRM1-OPRD1 heterodimer agonism, confirmation | shares compounds with OPRM1-OPRD1 ag | cells, MOR-DOR heterodimerization, luminescence complementation | activation, % at 9.3 µM | 830 tested, 45% active | AID 504904;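 also: 0% = vehicle-treated cells and 100% = reference agonist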
# HTR5A ag ctr2: HTR5A agonism, opioid heterodimer counter-screen | shares compounds with OPRM1-OPRD1 ag | 830 tested, 8% active | activation, % at 9.3 µM | HTR5A agonist counterscreen, cell luminescence; in the data active = activation above about 17%;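 also: 0% = vehicle-treated cells and 100% = reference agonist response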
# MOR-DOR inv conf: confirmation of human OPRM1-OPRD1 heterodimerization inverse agonists | shares compounds with MOR-DOR inv ag | cells expressing OPRM1/OPRD1 heterodimer, luminescence | inhibition, % at 9.3 µM | 580 tested, 20% active; in the data active = inhibition above about 32%;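 also: 0% = cells with DMSO and 100% = wells lacking cells with DMSO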
# HTR5A inv ctr2: HTR5A inverse agonism, opioid heterodimer counter-screen. shares compounds with MOR-DOR inv ag. AID 504914. inhibition, % at 9.3 µM. HTR5A-expressing cells, luminescence. 580 tested, under 10 active; call rule not given here;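 also: 0% = cells with DMSO and 100% = no-cell wells with DMSO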
# Numbers without * were called inactive; i = inactive; / = no result given. Rule as the data show it, unless noted: active = activation above about 18%; inactive = the rest.
SMILES,HTR5A inv ctr,HTR5A ag,MOR-DOR inv ag,OPRM1-OPRD1 ag,MOR-DOR inv conf,HTR5A inv ctr2,others
O=S(=O)(c1ccc(Cl)nc1)N1CCc2ccccc21,6,-2,1,0,/,/,
Cc1ccc([N+](=O)[O-])cc1N=C1C(=O)Nc2ccccc21,26,-7,50*,-11,-51,-101,
CC(C)(C)OC(=O)N1CCCN(C(=O)c2ccc(Cl)cc2)CC1,6,-2,20,-4,/,/,
CC(C)C1OC2c3cccc4cccc(c34)C2N1c1ccccc1 (stereo not drawn),-5,-7,65*,-13,1,0,
COc1cc(C=NNc2nc3c([nH]2)c(=O)n(C)c(=O)n3C)ccc1O,10,-2,35*,-7,15,-1,
O=C(CCC(=O)N1CCN(c2ccc(Cl)c(Cl)c2)CC1)c1ccccc1,-22,-5,-23,5,/,/,
CC(=O)N1CCN(S(=O)(=O)c2cccc(C(=O)Nc3ccc4c(c3)CCC4)c2)CC1,-11,0,9,-2,/,/,
Cc1cc2c(cc1S(=O)(=O)NCc1ccccc1Cl)OCCN2C,9,-3,1,0,/,/,
COCCN(C(=O)CSc1nnc(-c2ccccc2F)n1N)c1c(N)n(Cc2ccccc2)c(=O)[nH]c1=O,-21,8,29*,-7,-28,5,
O=C(NNC(=O)c1ccc2ccccc2c1)c1ccc(Cl)c(Cl)c1,2,0,17,-4,/,/,
O=C(CCc1nc2ccccc2s1)NCc1ccccc1F,21,3,1,0,/,/,
COc1ccc(S(=O)(=O)N2CCCCCC2)cc1NC(=O)c1ccccc1S(C)(=O)=O,16,-7,6,-1,/,/,
COc1ccc(C2CC(C(F)(F)F)n3nc(C(=O)O)cc3N2)cc1OC (stereo not drawn),10,-4,15,-3,/,/,
COc1ccc(-n2c(C)cc(/C=C3\C(=O)NN(c4ccccc4)C3=O)c2C)cc1,7,1,-4,1,/,/,
COc1ccc2cc3cc(C(=O)Nc4cc(OC)c(OC)c(OC)c4)oc3nc2c1,-36,1,-122,20*,/,/,MOR-DOR ag conf=21*;HTR5A ag ctr2=6
CCSc1ccc([C@@H]2[C@H]3C(=O)N(CC)C(=O)[C@H]3[C@]3(C(=O)OC)CCCCN23)cc1,3,2,6,-1,/,/,
COc1ccc(C(CNC(=O)Cc2ccc3ccccc3c2)N(C)C)cc1 (stereo not drawn),-20,7,-296,37*,/,/,MOR-DOR ag conf=0;HTR5A ag ctr2=-1
Cc1c(Cl)cccc1NC(=S)NNc1ncc(C(F)(F)F)cc1Cl,41,-8,43*,-8,25,28,
Cc1cc(C)cc(NC(=O)Cn2nnc(C(=O)NCc3ccccc3Cl)c2N)c1,-8,10,-136,25*,/,/,MOR-DOR ag conf=12;HTR5A ag ctr2=-2
ON1C2CCCCC2N(O)C1c1ccccc1C(F)(F)F (stereo not drawn),9,-4,44*,-8,-52,10,
Cc1ccc2c(c1)C(=O)C(=O)N2Cc1ccccc1,-11,8,38*,-6,12,-4,
CCc1ccc2c(c1)C(=O)C(=O)N2CCS(=O)(=O)c1ccccc1,13,-3,45*,-9,-28,-17,
O=C(Nc1ccc(O)c(-c2nc3ccccc3s2)c1)c1cccs1,13,-5,36*,-6,4,3,
O=C1Nc2ccccc2C1=O,-4,-2,55*,-10,33*,11,
N/C(=C\C(=O)c1cc(Cl)ccc1O)C(Cl)(Cl)Cl,-6,2,-29,5,/,/,
SMILES,HTR5A inv ctr,HTR5A ag,MOR-DOR inv ag,OPRM1-OPRD1 ag,MOR-DOR inv conf,HTR5A inv ctr2,others
Cc1ccc2nc(-c3ccc(SCC(=O)Nc4nnc(C)s4)nc3)[nH]c2c1,-31,12,-145,24*,/,/,MOR-DOR ag conf=0;HTR5A ag ctr2=0
COC(=O)C(C)(C(=O)OC)c1ccc(C(F)(F)F)cc1[N+](=O)[O-],-40,6,-6,1,/,/,
O=C(O)CCn1[nH]c(=O)ccc1=O,-13,2,11,-2,/,/,
CCOc1ccc(C(=O)C(CCC(CN(C)C)C(=O)c2ccc(OCC)cc2)CN(C)C)cc1 (stereo not drawn),-60,14*,-135,29*,/,/,MOR-DOR ag conf=-4;HTR5A ag ctr2=-9
CCn1nc(C(=O)N2CCc3ccccc32)c2ccccc2c1=O,-3,5,0,0,/,/,
CC(=O)Nc1ccc(O)c(-c2nc3ccccc3s2)c1,-2,3,26*,-4,-47,-8,
CC1CCN(CC(=O)N2CCCc3c2c(=O)oc2ccc(OCc4ccccc4)cc32)CC1,23,13*,-160,27*,/,/,MOR-DOR ag conf=32*;HTR5A ag ctr2=-4
CCOC(=O)C1=C(C)C2C3C(=O)N(c4ccc(C)cc4C)C(=O)C3C1(C)C1C(=O)N(c3ccc(C)cc3C)C(=O)C21 (stereo not drawn),-12,2,7,-2,/,/,
CC(=O)Nc1ccc(S(=O)(=O)Nc2cccc3cccnc23)cc1,20,-8,26,-5,/,/,
OC(CNCCc1ccccc1)COc1ccc(OCC(O)CNCCc2ccccc2)cc1 (stereo not drawn),2,-3,7,-1,/,/,
COc1cc(NC(=O)COc2ccccc2Cl)ccc1NC(=O)c1cccs1,-18,8,-33,4,/,/,
Cc1ccc2c(c1)C(=O)C(=O)N2CC(=O)Nc1ccccc1NC(=O)c1ccccn1,2,-1,47*,-9,i,-5,
Cc1cc(C)c2nc(Nc3nc(-c4ccccc4)cc(=O)[nH]3)nc(C)c2c1,13,-3,-2,0,/,/,
Cc1c(C(=O)N(Cc2cccs2)C2CCS(=O)(=O)C2)oc2ccccc12 (stereo not drawn),-16,5,-138,27*,/,/,MOR-DOR ag conf=-2;HTR5A ag ctr2=-7
O=C(Nc1ccon1)c1ccccc1F,3,0,8,-1,/,/,
CCOc1ccc2nc(-c3cc(NC(C)=O)ccc3O)sc2c1,7,1,27*,-4,-13,-11,
Cc1ccc(NNC(=O)c2c(C)noc2C)cc1Cl,3,0,41*,-8,23,-1,
CNS(=O)(=O)c1cccc(C(=O)OCC(=O)c2cc3ccccc3o2)c1,37*,-15,77*,-17,-282,6,
